Some of the results follow. Results filed as inconclusive are left out. Activity calls are given as the source filed them. The call rests on the fitted dose curve; in most records, active means well fitted inhibition curve with a large enough effect; inconclusive means small, poorly fitted or top-dose-only effect; inactive means no such curve, though single readings can be large or run the other way.
These compounds were tested against 4'-phosphopantetheinyl transferase Sfp (Bacillus subtilis (strain 168)) (UniProt P39135) (assay: qHTS Assay for Inhibitors of Bacillus subtilis Sfp phosphopantetheinyl transferase (PPTase): SAR Round 2). Conditions: purified Sfp enzyme, PPTase activity.
Excerpt: The covalent attachment of a phosphopantetheinyl (4'-PP) arm to a variety of synthases and other proteins is a key posttranslational protein modification. The 4'-PP is installed on the proteins post-translationally from coenzyme A (CoA) on a conserved serine residue by action of phosphopantetheinyl transferase (PPTase) enzymes. Phosphopantetheinylation is essential for synthase activity, and removal of the PPTase gene precludes natural product synthesis in microorganisms, or in the case of fatty acid biosynthesis, renders the organism unviable. PPTase enzymes belong to a distinct structural superfamily. Within bacteria, these enzymes are grouped into two classes based upon primary structure, the AcpS-Type and Sfp-Type PPTases.
Sfp-type PPTases, corresponding to an activator of surfactin production in Bacillus subtilis, are responsible for modifying type I polyketide and nonribosomal peptide synthases of prokaryotes. Sfp-type PPTases are responsible for the activation of a variety of pathogen-associated virulence factors. Among these compounds are toxins such as mycolactone from Mycobacterium ulcerans, siderophores such as vibriobactin from Vibrio cholerae or mycobactin from Mycobacterium tuberculosis, as well as the mycolic acids which form the waxy cell wall of Mycobacteria. The biosyntheses of these natural products are considered attractive targets for drug design.
In search of small molecule Sfp-PPTase inhibitors, a fluorescence quenching assay was developed for detection of Bacillus subtilis Sfp-PPTase enzymatic activity in a miniaturized high-throughput format. The consensus ybbr acceptor peptide […] was N-terminally labeled with Black Hole Quencher-2 (BHQ-2) and used in combination with rhodamine-labeled coenzyme A as a co-substrate.
Inhibition of Sfp-PPTase was detected by recording the fluorescence intensity change over a 30-minute reaction period at a 525 nm excitation and 598 nm emission. Reagents were supplied by Michael Burkart and Timothy Foley, University of California at San Diego.
NIH Chemical Genomics Center [NCGC]
NIH Molecular Libraries Probe Centers Network [MLPCN]
Assay Submitter (PI): Michale Burkart, University of California, San Diego
Assay Buffer: 50 mM Hepes-Na pH 7.6, 10 mM MgCl2, 0.01% Nonidet P-40, and 0.01% BSA.
3 uL of Sfp-PPTase enzyme (final concentration 15 nM) and 1 uL of substrate mixture (final concentration for rhodamine-CoA and BHQ-2-YbbR 5 uM and 12.5 uM, respectively) dispensed in columns 1, 2, 5 - 48. Columns 1 and 2 used to generate neutral control (uninhibited reaction)
Three uL of reagents, consisting of buffer (in columns 3 and 4 as negative control) and Sfp-PPTase (in columns 1, 2, 5 - 48) were dispensed into 1,536-well Greiner black solid bottom plate. Compounds (23 nL) were transferred via Kalypsys pintool equipped with 1,536-pin array. The plate was incubated for 15 min at room temperature, followed by the addition of 1 uL substrate to start the reaction. The plate was then centrifuged at 1000 rpm for 15 seconds, and the fluorescence intensity recorded on a ViewLux High-throughput CCD imager (Perkin-Elmer) using standard BODIPY optics (525 nm excitation and 598 nm emission). The plate was then incubated for 30 minutes, and a second read on the ViewLux was performed. The fluorescence intensity difference over the 30-minute period was used to calculate the respective reaction rate for each well.

Potency, active:
Cc1cc(C)nc(NC(=S)N2CCN(c3cccc(C#N)c3)CC2)c1 1620 nM
Cc1cc(C)nc(NC(=S)N2CCN(c3ccc(Cl)cc3F)CC2)c1 910 nM
COc1cccc(NC(=S)N2CCN(c3ccccc3C(F)(F)F)CC2)n1 3240 nM
Cc1cc(C)nc(NC(=S)N2CCN(c3cccc(C(F)(F)F)c3)CC2)c1 510 nM
COc1ccnc(NC(=S)N2CCN(c3ncc(C(F)(F)F)cc3Cl)CC2)c1 290 nM
Cc1cc(C)nc(NC(=S)N2CCN(c3ccc4nonc4c3)CC2)c1 6460 nM
Cc1ccc(N2CCN(C(=S)Nc3cc(C)ccn3)CC2)cc1 5130 nM
Cc1cc(C)nc(NC(=S)N2CCN(c3ccc(Cl)cc3C(F)(F)F)CC2)c1 580 nM

Reference: PubChem BioAssay AID602370 (National Center for Advancing Translational Sciences (NCATS), 2012)
